Results on three compounds are retold here after PubChem BioAssay AID2284205 (EPA ToxCast).

Structures are written as SMILES. Calls of active or inactive are those of the source. The calls were made as follows: active = hit-call score of the fitted dose curve at least 0.9, where 1 is the maximum; inactive = score below 0.9.

Peroxisome proliferator-activated receptor gamma (Homo sapiens), sequence (P37231 whole entry, looked up): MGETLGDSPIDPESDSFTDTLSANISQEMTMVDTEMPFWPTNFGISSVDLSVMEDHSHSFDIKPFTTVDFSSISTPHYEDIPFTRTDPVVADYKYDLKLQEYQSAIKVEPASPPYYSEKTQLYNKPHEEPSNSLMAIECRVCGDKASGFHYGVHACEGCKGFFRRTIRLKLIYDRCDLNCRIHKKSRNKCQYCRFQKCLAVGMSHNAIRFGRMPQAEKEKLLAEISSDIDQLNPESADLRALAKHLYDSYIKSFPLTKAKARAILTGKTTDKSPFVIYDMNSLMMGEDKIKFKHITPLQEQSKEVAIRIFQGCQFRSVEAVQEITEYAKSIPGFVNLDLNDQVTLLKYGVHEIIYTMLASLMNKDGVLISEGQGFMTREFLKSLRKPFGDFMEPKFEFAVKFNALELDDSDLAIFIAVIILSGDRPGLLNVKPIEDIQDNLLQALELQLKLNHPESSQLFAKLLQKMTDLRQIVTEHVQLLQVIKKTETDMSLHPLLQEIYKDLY

The test concerns the target Peroxisome proliferator-activated receptor gamma (Homo sapiens) (UniProt P37231). Nature of the test: ERF_TW_NR_hPPARG: Eurofins (ERF) Nuclear Receptor (NR) Radioligand Binding LeadHunter Assay for human Peroxisome Proliferator-activated Receptor gamma (PPARg) Agonism, conducted at Taiwan lab site. The protocol:
ERF_TW_NR_hPPARG is a biochemical, single-readout assay that uses extracted gene-proteins in a cell-free assay. Measurements were taken 24 hour after chemical dosing in a 96-well plate. See PPARgamma Human NHR Binding (Agonist Radioligand) Assay, Panlabs.ERF_TW_NR_hPPARG is an assay component calculated from the ERF_TW_NR_hPPARG assay. It is designed to measure radioligand binding using a type of binding reporter as detected by scintillation counting with radiometry technology.Data from the assay component ERF_TW_NR_hPPARG was analyzed at the assay endpoint, ERF_TW_NR_hPPARG, in the positive analysis fitting direction relative to DMSO as the negative control and baseline of activity. Using a type of binding receptor, gain-of-signal activity can be used to understand changes in binding receptor as they relate to gene PPARG.To generalize the intended target to other relatable targets, this assay endpoint is annotated to the nuclear receptor intended target family, where the subfamily is non-steroidal.
Human recombinant PPARgamma-LBD expressed in insect cells are used in modified Tris-HCl buffer pH 7.2. A 0.03 ug aliquot is incubated with 5 nM [3H]Rosiglitazone and 1 ug anti-GST antibody for 24 hours at 4C. Non-specific binding is estimated in the presence of 10 uM rosiglitazone. Receptors are counted to determine [3H]Rosiglitazone specifically bound. Compounds are screened at 10 uM.Test Sample Requirements: Minimum for 1) Screen: 25 ul of 10 mM stock -OR- 1 mg (pre-weighed). 2) Dose Response: 60 ul of 10 mM stock -OR- 1 mg (pre-weighed).
In the case of `O=S(=O)(O)C(F)(F)C(F)(F)C(F)(F)C(F)(F)C(F)(F)C(F)(F)C(F)(F)F`, the AC50 was 31.7 µM (active).

`O=C(CC(=O)C(F)(F)C(F)(F)C(F)(F)F)c1cccs1`: the AC50 was 7.47 µM (active).

For `O=C(O)C(F)(F)C(F)(F)C(F)(F)C(F)(F)C(F)(F)C(F)(F)C(F)(F)C(F)(F)Cl`, the AC50 is 13.4 µM (active).
